Tests used:
Experiment in all cases: DAPPL (digital affinity profiling via proximity ligation, sequencing); 10 mM Tris-HCl pH 7.5, 50 mM NaCl, 1 mM DTT, 4% glycerol, room temperature, 30 min; GST-TFs on glutathione beads, 16-mer random dsDNA library, 0.1% formaldehyde crosslink after washing; high values mean tight binding
[1] = target: T1, FLI1 (Homo sapiens, UniProt Q01543 1-452); conditions: protein: recombinant; tags: N-terminal GST; dsDNA, one strand shown
T1 sequence: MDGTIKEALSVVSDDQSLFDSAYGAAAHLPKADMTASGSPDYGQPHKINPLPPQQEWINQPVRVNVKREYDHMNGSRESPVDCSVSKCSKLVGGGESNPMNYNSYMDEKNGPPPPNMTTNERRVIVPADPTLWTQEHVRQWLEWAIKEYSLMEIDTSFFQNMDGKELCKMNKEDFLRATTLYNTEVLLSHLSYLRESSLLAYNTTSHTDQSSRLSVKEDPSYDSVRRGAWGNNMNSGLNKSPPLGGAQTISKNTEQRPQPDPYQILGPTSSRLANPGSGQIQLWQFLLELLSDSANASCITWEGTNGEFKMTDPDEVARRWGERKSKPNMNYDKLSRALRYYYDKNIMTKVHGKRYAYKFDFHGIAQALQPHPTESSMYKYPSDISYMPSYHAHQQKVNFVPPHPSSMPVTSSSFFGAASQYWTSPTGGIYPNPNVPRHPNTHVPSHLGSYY
Summary of the method: (§1)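 GST fusions of human transcription factors were expressed in yeast and captured with glutathione beads. Once given DNA barcodes and pooled alongside a tag-only sample, they were incubated for 30 min at room temperature with 200 nmole of a random double-stranded 16-mer DNA library in Tris/NaCl/DTT/glycerol buffer, then washed, crosslinked (0.1% formaldehyde), proximity-ligated, PCR-amplified and sequenced on an Illumina NextSeq500. The binding signal of each hexamer is its read frequency for a factor divided by its frequency for the tag-only sample.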

[2] = target: T2, ELK1 (Homo sapiens, UniProt P19419 1-428); conditions: protein: recombinant; tags: N-terminal GST; dsDNA, one strand shown
T2 sequence: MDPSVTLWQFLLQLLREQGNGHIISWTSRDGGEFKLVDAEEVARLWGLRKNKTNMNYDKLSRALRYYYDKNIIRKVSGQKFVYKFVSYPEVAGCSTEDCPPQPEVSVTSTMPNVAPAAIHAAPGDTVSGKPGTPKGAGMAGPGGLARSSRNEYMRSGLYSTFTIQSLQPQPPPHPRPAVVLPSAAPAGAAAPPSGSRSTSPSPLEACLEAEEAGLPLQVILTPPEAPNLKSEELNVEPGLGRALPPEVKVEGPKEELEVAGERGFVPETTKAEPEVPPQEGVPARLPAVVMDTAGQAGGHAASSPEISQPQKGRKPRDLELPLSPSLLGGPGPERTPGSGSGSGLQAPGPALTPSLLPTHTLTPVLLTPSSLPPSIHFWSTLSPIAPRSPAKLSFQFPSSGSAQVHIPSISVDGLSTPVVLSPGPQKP
Summary of the method: as §1

[3] = target: T3, GABPA (Homo sapiens, UniProt Q06546 1-454); conditions: protein: recombinant; tags: N-terminal GST; dsDNA, one strand shown
T3 sequence: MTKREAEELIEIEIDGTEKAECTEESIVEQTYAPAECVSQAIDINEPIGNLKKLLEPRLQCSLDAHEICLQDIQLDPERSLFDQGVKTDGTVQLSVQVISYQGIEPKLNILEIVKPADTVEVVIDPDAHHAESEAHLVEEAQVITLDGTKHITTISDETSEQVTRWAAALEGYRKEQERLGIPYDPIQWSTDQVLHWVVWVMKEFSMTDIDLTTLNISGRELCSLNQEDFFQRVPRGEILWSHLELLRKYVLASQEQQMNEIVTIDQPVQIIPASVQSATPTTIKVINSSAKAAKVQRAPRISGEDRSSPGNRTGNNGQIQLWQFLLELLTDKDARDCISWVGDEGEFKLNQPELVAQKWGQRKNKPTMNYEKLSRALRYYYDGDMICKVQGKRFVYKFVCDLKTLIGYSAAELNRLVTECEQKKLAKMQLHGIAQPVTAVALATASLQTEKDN
Summary of the method: as §1

[4] = target: T4, ERG (Homo sapiens, UniProt P11308 1-479); conditions: protein: recombinant; tags: N-terminal GST; dsDNA, one strand shown
T4 sequence: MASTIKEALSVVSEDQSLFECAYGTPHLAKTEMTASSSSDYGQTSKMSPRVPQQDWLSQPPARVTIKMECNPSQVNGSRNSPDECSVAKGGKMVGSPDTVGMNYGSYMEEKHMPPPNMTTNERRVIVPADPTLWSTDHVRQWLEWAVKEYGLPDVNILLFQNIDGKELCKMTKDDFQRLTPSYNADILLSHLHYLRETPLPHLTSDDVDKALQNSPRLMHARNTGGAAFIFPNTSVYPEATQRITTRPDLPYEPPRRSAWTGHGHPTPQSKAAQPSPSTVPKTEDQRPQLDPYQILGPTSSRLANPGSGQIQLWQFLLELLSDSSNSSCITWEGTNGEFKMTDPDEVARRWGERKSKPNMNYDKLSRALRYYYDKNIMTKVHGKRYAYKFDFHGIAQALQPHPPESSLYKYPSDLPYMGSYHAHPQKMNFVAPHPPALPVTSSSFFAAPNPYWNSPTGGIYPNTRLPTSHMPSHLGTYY
Summary of the method: as §1

[5] = target: ELF1 (Homo sapiens, UniProt P32519 1-619); conditions: protein: recombinant; tags: N-terminal GST; dsDNA, one strand shown
ELF1, sequence (P32519 whole entry): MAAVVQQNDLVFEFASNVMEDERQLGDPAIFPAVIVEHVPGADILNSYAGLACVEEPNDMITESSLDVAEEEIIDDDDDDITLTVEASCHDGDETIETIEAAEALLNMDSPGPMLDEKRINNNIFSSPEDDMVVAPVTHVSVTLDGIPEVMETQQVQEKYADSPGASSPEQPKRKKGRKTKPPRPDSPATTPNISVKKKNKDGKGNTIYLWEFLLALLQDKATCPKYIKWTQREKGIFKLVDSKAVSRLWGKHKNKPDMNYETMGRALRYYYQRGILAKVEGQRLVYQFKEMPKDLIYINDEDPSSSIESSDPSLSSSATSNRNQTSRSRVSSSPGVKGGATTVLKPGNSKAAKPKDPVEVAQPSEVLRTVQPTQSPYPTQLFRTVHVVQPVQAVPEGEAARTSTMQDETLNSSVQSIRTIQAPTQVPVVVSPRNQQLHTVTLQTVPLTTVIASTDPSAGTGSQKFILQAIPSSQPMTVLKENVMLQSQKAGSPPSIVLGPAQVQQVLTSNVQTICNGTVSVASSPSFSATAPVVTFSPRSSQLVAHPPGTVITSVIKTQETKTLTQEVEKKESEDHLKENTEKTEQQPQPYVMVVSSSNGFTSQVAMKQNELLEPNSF
Summary of the method: as §1

[6] = target: T5, EHF (Homo sapiens, UniProt Q9NZC4 1-300); conditions: protein: recombinant; tags: N-terminal GST; dsDNA, one strand shown
T5 sequence: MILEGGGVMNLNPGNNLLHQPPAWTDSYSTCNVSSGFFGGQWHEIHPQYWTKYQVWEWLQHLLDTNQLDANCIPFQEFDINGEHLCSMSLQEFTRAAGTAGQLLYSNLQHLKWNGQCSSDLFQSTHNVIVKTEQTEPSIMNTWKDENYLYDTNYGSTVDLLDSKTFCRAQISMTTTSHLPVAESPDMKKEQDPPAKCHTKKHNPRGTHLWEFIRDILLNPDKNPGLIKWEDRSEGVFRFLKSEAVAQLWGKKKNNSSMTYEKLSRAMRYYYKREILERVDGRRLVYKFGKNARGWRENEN
Summary of the method: as §1

[7] = target: SPI1 (Homo sapiens, UniProt P17947 1-270); conditions: protein: recombinant; tags: N-terminal GST; dsDNA, one strand shown
Summary of the method: as §1

[8] = target: SPIB (Homo sapiens, UniProt Q01892 1-262); conditions: protein: recombinant; tags: N-terminal GST; dsDNA, one strand shown
SPIB, sequence (Q01892 whole entry): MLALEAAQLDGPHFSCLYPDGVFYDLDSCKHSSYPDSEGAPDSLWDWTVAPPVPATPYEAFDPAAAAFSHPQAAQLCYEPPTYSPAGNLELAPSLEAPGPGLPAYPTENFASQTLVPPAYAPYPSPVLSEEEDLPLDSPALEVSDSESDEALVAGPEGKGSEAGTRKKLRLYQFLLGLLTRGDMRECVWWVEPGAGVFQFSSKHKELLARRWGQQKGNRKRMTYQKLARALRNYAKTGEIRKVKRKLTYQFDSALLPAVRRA
Summary of the method: as §1

[9] = target: T6, ELK3 (Homo sapiens, UniProt P41970 1-407); conditions: protein: recombinant; tags: N-terminal GST; dsDNA, one strand shown
T6 sequence: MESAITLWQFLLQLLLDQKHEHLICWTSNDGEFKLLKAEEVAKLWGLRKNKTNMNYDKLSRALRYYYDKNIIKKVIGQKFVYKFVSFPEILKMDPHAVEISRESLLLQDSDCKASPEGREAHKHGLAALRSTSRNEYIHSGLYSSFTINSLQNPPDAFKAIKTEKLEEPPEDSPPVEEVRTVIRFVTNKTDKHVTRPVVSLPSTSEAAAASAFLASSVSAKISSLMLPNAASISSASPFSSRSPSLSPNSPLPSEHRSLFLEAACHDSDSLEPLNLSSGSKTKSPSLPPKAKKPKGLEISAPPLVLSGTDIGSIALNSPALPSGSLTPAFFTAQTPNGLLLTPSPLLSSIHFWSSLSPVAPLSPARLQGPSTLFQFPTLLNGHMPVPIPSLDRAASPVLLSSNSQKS
Summary of the method: as §1

[10] = target: T7, FEV (Homo sapiens, UniProt Q99581 1-238); conditions: protein: recombinant; tags: N-terminal GST; dsDNA, one strand shown
T7 sequence: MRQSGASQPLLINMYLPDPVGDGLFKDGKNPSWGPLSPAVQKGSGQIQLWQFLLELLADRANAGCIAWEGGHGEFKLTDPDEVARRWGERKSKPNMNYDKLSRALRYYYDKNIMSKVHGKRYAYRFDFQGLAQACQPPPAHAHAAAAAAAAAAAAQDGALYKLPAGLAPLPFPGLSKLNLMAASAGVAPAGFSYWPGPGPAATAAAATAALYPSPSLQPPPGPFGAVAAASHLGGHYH
Summary of the method: as §1

[11] = target: ETV5 (Homo sapiens, UniProt P41161 1-510); conditions: protein: recombinant; tags: N-terminal GST; dsDNA, one strand shown
ETV5, sequence (P41161 whole entry): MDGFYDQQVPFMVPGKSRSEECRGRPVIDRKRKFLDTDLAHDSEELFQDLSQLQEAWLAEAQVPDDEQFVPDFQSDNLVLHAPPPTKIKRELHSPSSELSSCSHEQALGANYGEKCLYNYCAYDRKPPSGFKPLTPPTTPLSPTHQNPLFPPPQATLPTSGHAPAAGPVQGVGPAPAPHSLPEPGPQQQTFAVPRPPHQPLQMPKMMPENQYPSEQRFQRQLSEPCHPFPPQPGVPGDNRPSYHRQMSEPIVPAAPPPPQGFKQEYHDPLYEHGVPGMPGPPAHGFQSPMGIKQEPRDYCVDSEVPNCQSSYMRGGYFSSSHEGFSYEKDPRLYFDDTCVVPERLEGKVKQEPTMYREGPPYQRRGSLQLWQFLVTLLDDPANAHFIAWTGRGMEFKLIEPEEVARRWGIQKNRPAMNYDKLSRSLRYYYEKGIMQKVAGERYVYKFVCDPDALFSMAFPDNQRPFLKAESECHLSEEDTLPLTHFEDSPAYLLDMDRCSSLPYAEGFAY
Summary of the method: as §1

[12] = target: HSF1 (Homo sapiens, UniProt Q00613 1-529); conditions: protein: recombinant; tags: N-terminal GST; chain copies: 3; dsDNA, one strand shown
HSF1, sequence (Q00613 whole entry): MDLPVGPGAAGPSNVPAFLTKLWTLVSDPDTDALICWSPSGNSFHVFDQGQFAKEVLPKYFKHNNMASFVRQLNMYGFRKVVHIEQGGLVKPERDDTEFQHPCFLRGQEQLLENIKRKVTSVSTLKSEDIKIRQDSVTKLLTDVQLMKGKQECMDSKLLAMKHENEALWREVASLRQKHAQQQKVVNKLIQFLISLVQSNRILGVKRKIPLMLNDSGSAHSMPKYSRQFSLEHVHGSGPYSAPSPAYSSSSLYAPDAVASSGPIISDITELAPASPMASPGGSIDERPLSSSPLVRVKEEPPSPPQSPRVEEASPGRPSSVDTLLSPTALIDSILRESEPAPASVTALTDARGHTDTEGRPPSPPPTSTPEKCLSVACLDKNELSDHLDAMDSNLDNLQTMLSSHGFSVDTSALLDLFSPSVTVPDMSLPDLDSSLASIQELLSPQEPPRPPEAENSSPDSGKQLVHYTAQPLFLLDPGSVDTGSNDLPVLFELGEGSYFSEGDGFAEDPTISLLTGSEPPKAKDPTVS
Summary of the method: as §1

[13] = target: T8, SPIC (Homo sapiens, UniProt Q8N5J4 1-248); conditions: protein: recombinant; tags: N-terminal GST; dsDNA, one strand shown
T8 sequence: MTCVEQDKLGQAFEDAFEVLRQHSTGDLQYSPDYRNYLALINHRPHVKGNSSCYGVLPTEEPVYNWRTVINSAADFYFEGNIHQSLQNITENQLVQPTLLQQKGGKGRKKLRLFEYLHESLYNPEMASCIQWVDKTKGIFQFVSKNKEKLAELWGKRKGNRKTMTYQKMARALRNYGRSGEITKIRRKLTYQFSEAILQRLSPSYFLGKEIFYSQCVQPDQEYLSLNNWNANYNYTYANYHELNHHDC
Summary of the method: as §1

[14] = target: ELF4 (Homo sapiens, UniProt Q99607 1-663); conditions: protein: recombinant; tags: N-terminal GST; dsDNA, one strand shown
ELF4, sequence (Q99607 whole entry): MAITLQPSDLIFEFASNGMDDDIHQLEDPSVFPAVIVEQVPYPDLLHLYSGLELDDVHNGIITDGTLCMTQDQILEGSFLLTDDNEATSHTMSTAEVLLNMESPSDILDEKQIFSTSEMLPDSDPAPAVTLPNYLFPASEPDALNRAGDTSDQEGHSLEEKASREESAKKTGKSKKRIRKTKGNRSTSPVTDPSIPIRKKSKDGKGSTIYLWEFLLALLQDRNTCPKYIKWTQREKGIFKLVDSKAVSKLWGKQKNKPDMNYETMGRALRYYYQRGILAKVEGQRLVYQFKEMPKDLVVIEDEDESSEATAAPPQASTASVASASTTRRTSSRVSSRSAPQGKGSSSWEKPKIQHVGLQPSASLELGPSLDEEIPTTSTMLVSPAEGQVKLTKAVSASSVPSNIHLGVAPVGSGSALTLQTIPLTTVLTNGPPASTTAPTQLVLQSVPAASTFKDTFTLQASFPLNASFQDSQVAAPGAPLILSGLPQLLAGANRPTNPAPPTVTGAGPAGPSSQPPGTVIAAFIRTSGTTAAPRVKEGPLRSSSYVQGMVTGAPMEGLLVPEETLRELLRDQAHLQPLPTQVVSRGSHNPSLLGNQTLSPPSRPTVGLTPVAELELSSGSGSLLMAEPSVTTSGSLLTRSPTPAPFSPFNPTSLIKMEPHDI
Summary of the method: as §1

[15] = target: T9, ELK4 (Homo sapiens, UniProt P28324-2 1-405); conditions: protein: recombinant; tags: N-terminal GST; dsDNA, one strand shown
T9 sequence: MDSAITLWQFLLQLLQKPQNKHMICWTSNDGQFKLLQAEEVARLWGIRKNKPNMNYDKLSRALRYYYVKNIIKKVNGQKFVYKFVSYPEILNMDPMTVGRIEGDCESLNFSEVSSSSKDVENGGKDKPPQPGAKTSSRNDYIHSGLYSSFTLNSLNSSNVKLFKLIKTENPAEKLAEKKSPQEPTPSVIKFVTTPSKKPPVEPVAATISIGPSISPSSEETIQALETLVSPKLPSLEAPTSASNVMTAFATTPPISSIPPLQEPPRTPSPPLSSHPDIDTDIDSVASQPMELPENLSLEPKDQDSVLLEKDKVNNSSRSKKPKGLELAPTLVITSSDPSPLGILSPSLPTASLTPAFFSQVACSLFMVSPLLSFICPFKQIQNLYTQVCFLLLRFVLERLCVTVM
Summary of the method: as §1

[16] = target: T10, ETV2 (Homo sapiens, UniProt O00321 1-342); conditions: protein: recombinant; tags: N-terminal GST; dsDNA, one strand shown
T10 sequence: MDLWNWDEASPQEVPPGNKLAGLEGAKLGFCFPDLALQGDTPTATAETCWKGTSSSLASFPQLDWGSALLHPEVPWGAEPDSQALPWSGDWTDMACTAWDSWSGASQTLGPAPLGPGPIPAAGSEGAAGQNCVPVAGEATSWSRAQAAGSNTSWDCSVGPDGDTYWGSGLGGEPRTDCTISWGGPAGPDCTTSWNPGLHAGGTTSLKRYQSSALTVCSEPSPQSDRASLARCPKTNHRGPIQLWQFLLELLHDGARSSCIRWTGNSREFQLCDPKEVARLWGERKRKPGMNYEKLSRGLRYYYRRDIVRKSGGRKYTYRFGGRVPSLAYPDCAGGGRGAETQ
Summary of the method: as §1

[17] = target: T11, ELF3 (Homo sapiens, UniProt P78545 1-371); conditions: protein: recombinant; tags: N-terminal GST; dsDNA, one strand shown
T11 sequence: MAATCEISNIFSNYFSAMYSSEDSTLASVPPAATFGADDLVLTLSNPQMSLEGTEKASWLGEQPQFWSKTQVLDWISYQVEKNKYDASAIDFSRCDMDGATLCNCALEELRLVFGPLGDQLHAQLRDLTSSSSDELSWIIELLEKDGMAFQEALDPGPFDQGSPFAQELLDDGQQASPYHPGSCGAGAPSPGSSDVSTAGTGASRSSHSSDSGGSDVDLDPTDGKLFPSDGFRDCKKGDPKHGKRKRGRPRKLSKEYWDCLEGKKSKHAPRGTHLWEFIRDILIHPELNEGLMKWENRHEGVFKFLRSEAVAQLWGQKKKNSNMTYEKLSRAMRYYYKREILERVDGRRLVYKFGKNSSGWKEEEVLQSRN
Summary of the method: as §1

[18] = target: CRX (Homo sapiens, UniProt O43186 1-299); conditions: protein: recombinant; tags: N-terminal GST; dsDNA, one strand shown
CRX, sequence (O43186 whole entry): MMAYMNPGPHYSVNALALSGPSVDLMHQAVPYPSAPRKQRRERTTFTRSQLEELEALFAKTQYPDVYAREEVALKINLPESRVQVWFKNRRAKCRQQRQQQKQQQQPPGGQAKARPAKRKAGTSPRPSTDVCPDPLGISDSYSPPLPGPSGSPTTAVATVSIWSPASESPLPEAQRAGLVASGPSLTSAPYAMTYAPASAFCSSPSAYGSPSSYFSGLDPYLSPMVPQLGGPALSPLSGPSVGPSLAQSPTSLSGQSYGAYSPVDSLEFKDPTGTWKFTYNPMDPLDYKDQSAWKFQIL
Summary of the method: as §1

[19] = target: ETV1 (Homo sapiens, UniProt P50549 1-477); conditions: protein: recombinant; tags: N-terminal GST; dsDNA, one strand shown
ETV1, sequence (P50549 whole entry): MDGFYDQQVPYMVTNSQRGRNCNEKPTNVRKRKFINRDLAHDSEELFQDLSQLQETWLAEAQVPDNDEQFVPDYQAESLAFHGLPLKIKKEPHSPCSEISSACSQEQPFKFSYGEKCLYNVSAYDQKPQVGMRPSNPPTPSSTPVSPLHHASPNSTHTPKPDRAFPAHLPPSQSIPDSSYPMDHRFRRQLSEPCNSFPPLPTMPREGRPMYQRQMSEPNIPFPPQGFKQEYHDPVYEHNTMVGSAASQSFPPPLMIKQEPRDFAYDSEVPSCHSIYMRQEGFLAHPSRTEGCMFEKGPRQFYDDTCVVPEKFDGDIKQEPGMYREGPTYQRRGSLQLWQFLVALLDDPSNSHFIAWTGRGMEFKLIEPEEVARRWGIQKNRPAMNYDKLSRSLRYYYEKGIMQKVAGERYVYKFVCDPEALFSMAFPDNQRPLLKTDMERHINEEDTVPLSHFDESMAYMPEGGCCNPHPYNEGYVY
Summary of the method: as §1

How did the binding signal [1] turn out when ATCCGG was run?
Its binding signal is 2.65 fold enrichment (6-mer frequency, TF over GST control).

And the binding signal [2]?
Its binding signal is 2.59 fold enrichment (6-mer frequency, TF over GST control).

And the binding signal [3]?
The binding signal was 2.37 fold enrichment (6-mer frequency, TF over GST control).

And the binding signal [4]?
The binding signal was 3.22 fold enrichment (6-mer frequency, TF over GST control).

What about the binding signal [5] of the same sequence?
Its binding signal is 2.29 fold enrichment (6-mer frequency, TF over GST control).

What about the binding signal [6] of the same sequence?
Its binding signal is 2.65 fold enrichment (6-mer frequency, TF over GST control).

And the binding signal [7]?
Its binding signal is 2.37 fold enrichment (6-mer frequency, TF over GST control).

What about the binding signal [8] of the same sequence?
The binding signal was 2.77 fold enrichment (6-mer frequency, TF over GST control).

What about the binding signal [9] of the same sequence?
Its binding signal is 2.66 fold enrichment (6-mer frequency, TF over GST control).

What about the binding signal [10] of the same sequence?
Its binding signal is 4.68 fold enrichment (6-mer frequency, TF over GST control).

What about the binding signal [11] of the same sequence?
The binding signal was 2.87 fold enrichment (6-mer frequency, TF over GST control).

What about the binding signal [12] of the same sequence?
Its binding signal is 1.31 fold enrichment (6-mer frequency, TF over GST control).

What about the binding signal [13] of the same sequence?
Its binding signal is 2.35 fold enrichment (6-mer frequency, TF over GST control).

What about the binding signal [14] of the same sequence?
Its binding signal is 2.17 fold enrichment (6-mer frequency, TF over GST control).

What about the binding signal [15] of the same sequence?
The binding signal was 2.1 fold enrichment (6-mer frequency, TF over GST control).

What about the binding signal [16] of the same sequence?
The binding signal was 2.6 fold enrichment (6-mer frequency, TF over GST control).

What about the binding signal [17] of the same sequence?
The binding signal was 2.31 fold enrichment (6-mer frequency, TF over GST control).

And the binding signal [18]?
Its binding signal is 1.48 fold enrichment (6-mer frequency, TF over GST control).

And the binding signal [19]?
The binding signal was 2.66 fold enrichment (6-mer frequency, TF over GST control).
